Shiga inhibitor: A qHTS for Small Molecule Inhibitors of Shiga Toxin; Vero cells, Shiga toxin protein synthesis inhibition reporter; inhibition, % at 38.7 µM; 290,000 compounds, 9.2% hits; in the data active = inhibition mostly above about 28%, no sharp cut-off; inactive = mostly below about 43%
HCMV antiviral: qHTS Assay for inhibitors of the human cytomegalovirus (HCMV). HFF cells, HCMV-luciferase reporter, 72 h; stronger effect = lower value. activity change, negative = inhibition, % at 57.5 µM. 410,000 compounds, 4.5% hits. AID 1259415, 2018; in the data active = activity change below about -60%; inconclusive = no clear call, values can overlap the other calls; inactive = above about -39%
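Two compound doses tested in HFFs infected with HCMV-luciferase, MOI 1 PFU/cell, 72 h at 37C. Lysate luminescence read with OneGlo; data normalized against buffer-only and 10uM Salinomycin inhibitor controls.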
Cycloheximide cs: Cycloheximide Counterscreen for Small Molecule Inhibitors of Shiga Toxin; AID 2314, 2010; cell reporter, cycloheximide protein synthesis inhibition counterscreen; max response, %; 300,000 compounds, 12% hits; in the data active = max response mostly above about 13%, no sharp cut-off; inactive = mostly below about 14%; note: read at 38.3 µM for the half of the compounds with a filed dose
Pf growth 48h: Primary qHTS for delayed death inhibitors of the malarial parasite plastid, 48 hour incubation | P. falciparum luciferase growth in erythrocytes, 48 h | Potency, µM (series often up to 28.7 µM), actives largely listed as inhibitors | 310,000 compounds, 5.9% hits | AID 504832, 2011
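Parasite viability was followed by luminescence of a genomically integrated firefly luciferase. Cultures held 0.1% parasitemia at 2% hematocrit (final), incubated under 5% CO2 at 37 C.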
Pf growth 96h: Primary qHTS for delayed death inhibitors of the malarial parasite plastid, 96 hour incubation; P. falciparum luciferase reporter growth, 96 h; Potency, µM (highest dose often 28.7 µM), actives largely listed as inhibitors; 320,000 compounds, 6.9% hits
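Parasite growth measured via integrated firefly luciferase reporter in P. falciparum. Infected erythrocytes at 2% hematocrit, 0.05% parasitemia final were treated 96 hours at 37 C under 5% CO2, and luminescence was read.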
A number is an active result; . = inactive; ? = inconclusive; / = no result given; + = active, no number; [ ] = remark or other dose. Hits are enriched below; roughly 20% of the tested compounds scored in any of these assays. Unless noted, calls come from the whole dose curve; as a rule, active = well fitted inhibition curve with a large enough effect; inconclusive = small, poorly fitted or top-dose-only effect, or another doubt; inactive = no such curve, though single readings can be large or run the other way.

SMILES | Shiga inhibitor | HCMV antiviral | Cycloheximide cs | Pf growth 48h | Pf growth 96h
COc1cccc(NC(=O)CN2C(=O)CSc3ccc(S(=O)(=O)N4CCCC4)cc32)c1 | / | . | / | / | /
CCc1ccc(Nc2nnc(SCc3cc(=O)n4ccsc4n3)s2)cc1 | . | . | . | . | /
O=C(CSc1nc(O)cc(=O)n1-c1ccccc1)c1ccc(Br)cc1 | . | . | 24 | .[1.15 µM] | .
Cc1[nH]c(C)c2c(=O)n(Cc3ccc(Cl)cc3)ncc12 | . | ? | . | 12µM | ?
C[C@@H](NC(=O)[C@@H]1Cc2ccccc2CN1C(=O)OC(C)(C)C)C(=O)NC1CCCC1 | . | . | . | ? | .
CC(NC(=O)Nc1ccccc1C(F)(F)F)c1c(-n2cccc2)sc2c1CCCC2 (configuration not stated) | / | . | / | / | /
NC(=O)c1ccccc1OCC(=O)c1ccc(Cl)cc1 | . | . | . | 4.1µM | .
Cc1ccc(OCC(=O)Nc2ccccc2C(=O)OCc2cc(=O)n3nc(C4CC4)sc3n2)cc1 | / | . | / | / | /
CCOC(=O)C1CCCN(S(=O)(=O)c2ccc(S(=O)(=O)N(CC)CC)cc2)C1 (configuration not stated) | . | -70 | . | . | .
COc1ccc(OC)c(S(=O)(=O)NCCOC23CC4CC(CC(C4)C2)C3)c1 | . | . | . | . | ?
O=C(CCNC(=O)c1ccccc1Cl)NN=Cc1ccccc1[N+](=O)[O-] | / | . | / | / | /
N#Cc1ccc2nc(-c3ccc(CN4CCC(n5cc(-c6ccccc6)[nH]c5=O)CC4)cc3)c(-c3ccccc3)nc2c1 | / | -99 | / | / | /
COc1ccc(/C=N/NS(C)(=O)=O)c(OC)c1 | . | . | . | . | .
O=S(=O)(c1ccc(N2CCCC2)nc1)N1CCOCC1 | . | . | . | . | /
CC(NC(=O)c1c(Cl)cnn1C)C1CCCO1 (configuration not stated) | . | . | . | . | .
CCn1c(SCC(=O)NCc2ccccc2)nnc1C(CO)NC(=O)c1ccccc1 (configuration not stated) | . | . | . | . | .
CCSc1nc2sc3c(c2c2[n+]1CC(CBr)O2)CCCC3 (configuration not stated) | . | . | 17.4 | . | .
COC(=O)C1=C(c2ccc(-c3ccccc3)c(F)c2)C[C@@H]2CC[C@H]1N2C(=O)NCc1ccco1 | / | . | / | ? | ?
O=C(Nc1ccc(F)c(F)c1)c1oc2ccccc2c1NC(=O)C1CCCO1 (configuration not stated) | . | -65 | . | . | ?
COc1nccc(Nc2ccccc2)c1C#N | . | . | . | . | /
C[C@H](NC(=O)c1nc[nH]c1C(=O)N[C@@H](Cc1ccccc1)C(=O)OC(C)(C)C)c1ccccc1 | . | . | . | 3.3µM | ?
CCCCC(CC)C(=O)Nc1cc(C(=O)NCCC)ccc1N1CCC2(CC1)CC(c1cccc(Br)c1)=NO2 (configuration not stated) | / | . | / | 3.7µM | 2.6µM
N#Cc1ccccc1Cn1cc(C(=O)c2ccco2)c2ccccc21 | 23.5 | . | 47.2 | ? | ?
Cc1cccc(OCCCC(=O)Nc2ccc(S(=O)(=O)Nc3ncccn3)cc2)c1C | . | . | . | . | 2.1µM
CC(C)(C)SCCNC(=O)CN(c1ccccc1)S(=O)(=O)c1ccccc1 | . | . | . | ? | ?
SMILES | Shiga inhibitor | HCMV antiviral | Cycloheximide cs | Pf growth 48h | Pf growth 96h
CCCCCC(=O)Nc1nc(C)c(-c2csc(Nc3ccccc3OCC)n2)s1 | . | . | . | ? | ?
O=C(NCCc1ccccc1)c1ccc(Br)o1 | 83.0 | . | 45.9 | . | .
CCc1ccc(NC(=O)Cc2ccc(OC)cc2)cc1 | 41 | / | 28 | . | .
Cc1ccc(C)c(NC(=O)c2cc(S(=O)(=O)NCCC3=CCCCC3)ccc2F)c1 | / | . | / | / | /
O=C1CC(N2CCN(c3ccccn3)CC2)C(=O)N1CC(c1ccccc1)c1ccccc1 (configuration not stated) | . | . | . | ? | ?
O=C(Nc1cc2ccc(O)cc2oc1=O)c1ccccc1 | / | . | / | / | /
O=C1Nc2ccccc2S/C1=C/c1cccs1 | 62 | . | 28 | . | .
Cn1c(NCCO)nc2c1c(=O)n(Cc1ccccc1Cl)c(=O)n2C | / | . | / | / | /
CCOC(=O)C1(c2nc(N)cs2)COC(=O)C1 (configuration not stated) | . | . | . | . | .
Cc1cc(C)nc(SCCn2c(N(C)Cc3ccccc3)nc3c2c(=O)n(C)c(=O)n3C)n1 | . | . | . | 7.4µM | ?
O=C(Oc1ccccc1F)c1nc(SCc2ccccc2F)ncc1Cl | / | . | / | / | /
Cc1ccc(C(C)C)c(OCC(=O)Nc2ccc3c(c2)nc(CN2CCCC2)n3C)c1 | . | . | . | / | 13.1µM
COc1ccc(CCNC(=O)c2cc3ccccc3oc2=O)cc1 | 33.8 | . | 28.5 | . | .
C=COCCCNc1ncnc2sc(-c3ccccc3)cc12 | . | ? | . | . | ?
COc1ccc(NC(=O)C(NC(=O)OC(C)(C)C)C(C)OCc2ccccc2)cc1 (configuration not stated) | . | . | . | . | 1.7µM
O=c1[nH]c2cc3c(cc2cc1C(c1nnnn1Cc1ccccc1)N1CCN2CCCC2C1)OCCO3 (configuration not stated) | . | . | . | ? | 12µM
COc1cccc(-c2noc(C3CCCN(C(=O)c4cccc(F)c4)C3)n2)c1 (configuration not stated) | 45 | . | 35 | ? | ?
CCN(c1ccc(OC)cc1)S(=O)(=O)c1ccc2c(c1)NC(=O)CS2 | . | . | 34 | . | .
CCC(=O)N1[C@H](C(=O)NC2CCCC2)[C@@H](CO)[C@@H]2Cn3c(cccc3=O)[C@@H]21 | / | . | / | / | /
COc1ccc(NC(=O)Cc2ccccc2)cc1 | 38 | . | 30 | . | ?
CCOC(=O)c1sc(NC(=O)CSc2nnc(-c3ccc(OC)cc3)n2CCOC)nc1C | . | . | . | ? | 13µM
CCN1CCOC(=O)C1CC(=O)Nc1cccc(OC)c1 (configuration not stated) | / | . | / | / | /
COc1ccc(NC(=O)C2CCN(C(=O)[C@@H]3Cc4ccccc4CN3C(=O)OC(C)(C)C)CC2)cc1 | . | . | . | ? | ?
O=C1CC(c2nc3ccccc3[nH]2)CN1c1ccccc1 (configuration not stated) | . | . | . | . | /
CCOC(=O)C(NC(=O)c1cccc(Cl)c1)(OCc1ccccc1)C(F)(F)F (configuration not stated) | + | -62 | 20 | ? | ?
SMILES | Shiga inhibitor | HCMV antiviral | Cycloheximide cs | Pf growth 48h | Pf growth 96h
Cc1ccc(C(C)C)c(OCC(=O)N2CCN(Cc3nc4cc([N+](=O)[O-])ccc4n3C)CC2)c1 | . | . | . | . | 11.7µM
C=CCOc1cccc(CNc2cccc(C(=O)O)c2)c1 | 103.7 | . | 29.4 | . | .
CCOc1ccccc1Nc1nc(-c2sc(NC(=O)c3ccccc3)nc2C)cs1 | . | / | . | 7.4µM | ?
COC(=O)C1OC2(OC1C(=O)OC)c1ccccc1-c1ccccc12 (configuration not stated) | . | . | . | . | ?
C=CCOC(=O)C(C(=O)Cc1ccccc1)c1ccccc1 (configuration not stated) | / | . | / | / | /
COc1ccc(CNC(=O)C2CSCCS2)cc1 (configuration not stated) | . | . | 24.2 | . | .
CCCCn1nnnc1C(Nc1ccccc1C(C)=O)C1CC1 (configuration not stated) | / | . | / | / | /

Assay outcomes: PubChem, National Center for Advancing Translational Sciences (NCATS)
